SW480 rereplic – A quantitative high throughput screen for small molecules that induce DNA re-replication in SW480 colon adenocarcinoma cells; 340,000 compounds, 1.8% hits; SW480 DNA re-replication, Hoechst DNA content imaging, 48 h; Potency, µM (doses to about 46.1 µM), most hits filed as activators; also: nearly all actives have a fitted effect of over 55% in size
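Image-based read-out: total Hoechst fluorescence of nuclei (405 nm excitation, 500-530 nm emission), with hits raising the fraction of high-intensity nuclei. SW480 colon cells incubated 48 hr with compounds at 37 C.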
VP16 counter – VP16 counterscreen qHTS for inhibitors of ROR gamma transcriptional activity. Potency, µM (top dose mostly 53.6 µM), most hits filed as inhibitors. 310,000 compounds, 3.5% hits. Drosophila S2 Gal4-VP16 UAS-luciferase, luminescence, 20 h. AID 2546, 2010;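 also: Gal4-VP16 expression switched on by copper sulfate through the metallothionein promoter; nearly all actives have a fitted effect of over 50% in size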
RORgamma inh – qHTS for inhibitors of ROR gamma transcriptional activity. Drosophila S2 Gal4-RORgamma UAS-luciferase reporter, 20 h. Nuclear receptor ROR-gamma (Mus musculus), P51450. Potency, µM (top dose mostly 53.6 µM), usual class: inhibitors. 310,000 compounds, 5.4% hits; also: nearly all actives have a fitted effect of over 60% in size
Target sequence (P51450 whole entry, looked up, the tested form may be a part): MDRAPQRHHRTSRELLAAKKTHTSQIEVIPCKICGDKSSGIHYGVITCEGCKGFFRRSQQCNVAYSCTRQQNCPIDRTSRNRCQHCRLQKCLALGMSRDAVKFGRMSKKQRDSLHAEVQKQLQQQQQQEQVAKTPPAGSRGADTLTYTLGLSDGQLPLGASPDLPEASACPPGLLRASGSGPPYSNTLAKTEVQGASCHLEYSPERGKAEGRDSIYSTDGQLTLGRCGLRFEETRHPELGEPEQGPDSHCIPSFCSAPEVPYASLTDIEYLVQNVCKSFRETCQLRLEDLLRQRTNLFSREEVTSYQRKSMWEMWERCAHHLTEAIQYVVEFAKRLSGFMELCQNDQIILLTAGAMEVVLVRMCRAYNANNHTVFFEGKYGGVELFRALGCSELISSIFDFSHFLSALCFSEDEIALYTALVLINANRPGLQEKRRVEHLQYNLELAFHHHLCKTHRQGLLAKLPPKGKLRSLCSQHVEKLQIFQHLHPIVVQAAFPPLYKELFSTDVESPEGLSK
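Luciferase reporter read in Schneider cells carrying Gal4-RORγ (mouse) and UAS-Photinus luciferase; cells given compound 1 h before 700 uM copper sulfate induction, then incubated 20 h at ambient temperature.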
IL1B secr inh – qHTS for Inhibitors of Inflammasome Signaling: IL-1-beta AlphaLISA Primary Screen | THP-1 LPS/ATP IL-1B secretion, AlphaLISA, 16 h; active compounds read low | activity change, % at 57.5 µM | 360,000 compounds, 4.7% hits | AID 743279, 2014; in the data active = activity change below about -50%; inconclusive = mostly about -30% to -49%
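THP-1 cells pretreated 1 hr with compounds (up to 57.5 uM final), then stimulated with LPS (250 ng/mL final) plus ATP (1.25 mM final); secreted IL-1B measured by AlphaLISA after 16 hr, decreased signal indicating inhibition.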
MCF10A rerep – A quantitative high throughput screen for small molecules that induce DNA re-replication in MCF 10a normal breast cells; MCF 10A DNA re-replication, Hoechst nuclear intensity, 48 h; Potency, µM (series often up to 46.1 µM), actives largely listed as activators; 350,000 compounds, 2.9% hits; AID 624296, 2012; also: nearly all actives have a fitted effect of over 50% in size
Of the large screens only hits and unclear results are named; the others gave an inactive call. Most compounds without a hit are left out; they make up all but 11% or so of the library. Unless noted, calls follow the shape of the dose curve; as a rule, active = well fitted curve in the direction sought with a large enough effect; inconclusive = small, poorly fitted or top-dose-only effect, or another doubt; inactive = no such curve, though single readings can be large; an effect the other way counts as inactive or inconclusive.

Cc1ccccc1S(=O)(=O)N1C[C@@H]2C(C(=O)C[C@@H]3C(=O)N(C)C(=O)[C@@H]32)[C@@H]1c1ccc(Cl)cc1 (some centres not stated)	none (no result: SW480 rereplic, VP16 counter, RORgamma inh, MCF10A rerep)
Cc1cc(/C=C(\C#N)c2nnc(N3CCOCC3)n2-c2ccccc2)c(C)n1-c1ccccc1	none (no result: SW480 rereplic, IL1B secr inh, MCF10A rerep)
Cc1ccc(/C=N/Nc2ccnc3cc(Cl)ccc23)c(C)c1	SW480 rereplic inconclusive, VP16 counter 8.9µM, RORgamma inh inconclusive, IL1B secr inh -77, MCF10A rerep inconclusive
Nc1nnc(-c2cc3ccccc3oc2=O)s1	none (no result: VP16 counter)
COc1ccc(Br)cc1CN(C)CC(=O)NCCc1ccccc1	none
CNC(=O)CC(CC(=O)c1ccccc1)c1ccccc1 (configuration not stated)	none (no result: VP16 counter, RORgamma inh)
CCOC(=O)C1=C(COC(=O)/C=C/c2cccc(F)c2)NC(=O)NC1C (configuration not stated)	none (no result: VP16 counter, RORgamma inh)
COC(=O)N/N=C/c1ccccc1Cl	none
CCOC(=O)C1CCCN(S(=O)(=O)c2cc(C(=O)OC)n(C)c2)C1 (configuration not stated)	VP16 counter 15.8µM
CCCCC[C@H](C)N1C[C@H](COCc2ccccc2)Oc2cc(N3CC[C@@H](O)C3)ccc2S1(=O)=O	none (no result: SW480 rereplic, VP16 counter, RORgamma inh, MCF10A rerep)
Cc1cc(F)ccc1NCc1ccccc1[N+](=O)[O-]	none
COCCNC(=O)/C(C#N)=C/c1cc(C)n(-c2ccc(C)cc2)c1C	VP16 counter inconclusive, IL1B secr inh -94
Cc1ccc(C(=O)Nc2ccc3c(c2)CCC3)cc1	VP16 counter inconclusive, IL1B secr inh inconclusive
COc1cc(OC)c(C(=O)C=Cc2ccc(OC)c(OC)c2)c(OC)c1	SW480 rereplic 18µM, IL1B secr inh -101 (no result: VP16 counter, RORgamma inh)
COc1cc(NC(=O)Cn2nnc(-c3ccccc3N)n2)cc(OC)c1	IL1B secr inh -58.8
O=C(c1ccc2c(c1)[nH]c(=S)n1c3ccccc3nc21)N1CCN(c2ncccn2)CC1	MCF10A rerep 9.2µM
O=C(CSCc1ccccc1)NNc1c(F)c(F)cc(F)c1F	none
COc1ccc(-c2nnc(NC(=O)CSc3ccccc3)s2)cc1OC	VP16 counter 22µM, RORgamma inh inconclusive
CNC(=S)N/N=C/c1ccccc1Cl	VP16 counter 5.6µM, RORgamma inh 4µM, IL1B secr inh -50
Fc1cccc(CCN2CCNC[C@H]2Cc2cccc3ccccc23)c1	IL1B secr inh -60, MCF10A rerep inconclusive (no result: VP16 counter, RORgamma inh)
O=C(NCc1ccccc1)C(=O)NCC1COc2ccccc2O1 (configuration not stated)	SW480 rereplic inconclusive, MCF10A rerep 12µM
O=C(c1ccc(CNS(=O)(=O)c2ccc(Br)cc2)cc1)N1CCCCC1	none
COc1ccccc1-c1csc(C(O)c2ccc(F)c(F)c2)n1 (configuration not stated)	none (no result: SW480 rereplic, VP16 counter, RORgamma inh, MCF10A rerep)
O=C(C(c1ccccc1)c1ccccc1)N1CCN(CCN2C(=O)c3cccc4cccc(c34)C2=O)CC1	MCF10A rerep 15µM
CC(=O)CSc1nnc2c3ccccc3nc(C(C)(C)C)n12	SW480 rereplic inconclusive, MCF10A rerep inconclusive
Fc1ccc(Nc2nc(-c3ccncc3)nc3ccccc23)cc1	VP16 counter inconclusive, MCF10A rerep inconclusive
Nc1nc2sc3c(c2cc1C(=O)N1CCOCC1)CCCC3	RORgamma inh inconclusive
Cc1cc(C)c2c(N)c(C(=O)Nc3cccc(C)c3C)sc2n1	SW480 rereplic 11.6µM, MCF10A rerep 16.4µM
CCCC[C@@H]1CNC(=S)N1CC1CCCCC1	SW480 rereplic inconclusive, VP16 counter 6.31µM, RORgamma inh 1.41µM
O=C(c1ccc(Cl)c(Cl)c1)N1CCC(=O)N([C@H](COCc2ccc(Cl)cc2)Cc2ccccc2)CC1	IL1B secr inh -67 (no result: SW480 rereplic, VP16 counter, RORgamma inh, MCF10A rerep)
Cc1ccc(N=C2C(=O)Nc3ccccc32)c(C)c1	none
CCOC(=O)c1cc2[nH]c3ccccc3c2[n+](-c2ccc([N+](=O)[O-])cc2)c1N	VP16 counter inconclusive, IL1B secr inh -58
COc1ccc(OC)c(NC(=S)NN2CCN(C)CC2)c1	none
CCN(C[C@H]1N[C@@](Cc2ccccc2)(C(=O)OC)[C@H]2C(=O)N(C)C(=O)[C@@H]12)C(=O)c1ccc(C(C)(C)C)cc1	none (no result: VP16 counter, RORgamma inh)
CCc1cc(Cn2nc(-c3ccccc3)cc2C(=O)NCc2cccs2)on1	SW480 rereplic inconclusive, IL1B secr inh -73, MCF10A rerep inconclusive (no result: VP16 counter, RORgamma inh)
O=C(N/N=C/c1ccc(F)cc1)c1cccc(NC(=O)c2ccccc2Cl)c1	VP16 counter inconclusive
Cc1[nH]c(=S)c(C#N)c(C)c1Cc1ccc(Cl)cc1Cl	VP16 counter 20µM, RORgamma inh 3.16µM
COc1ccc(-c2oc3c(c2C(=O)OCCO)C(OCCO)CCC3)cc1 (configuration not stated)	none (no result: SW480 rereplic, VP16 counter, RORgamma inh, MCF10A rerep)
OCc1cccc[n+]1Cc1ccccc1	none (no result: VP16 counter, RORgamma inh)
CCOc1ccccc1N1CCN(Cc2ccco2)CC1	SW480 rereplic inconclusive
COc1cc(/C=N/Nc2ccc(C(=O)O)cc2)ccc1O	VP16 counter 2.2µM, RORgamma inh 2.8µM
COc1ccc(OC)c(NC(=O)c2cnc(Nc3ccccc3OC)c3ccccc23)c1	SW480 rereplic 3.3µM
COc1cccc(CN2CCN(C(=O)[C@H]3O[C@@H](n4cnc5c(N)ncnc54)[C@H](O)[C@@H]3O)CC2=O)c1	none (no result: SW480 rereplic, VP16 counter, RORgamma inh, MCF10A rerep)
COc1ccc(NC(=O)C2c3ccccc3OCC(=O)N2Cc2ccc3c(c2)OCO3)cc1 (configuration not stated)	none (no result: SW480 rereplic, VP16 counter, RORgamma inh, MCF10A rerep)
N#C/C(=C\c1cccc(Oc2ccc(C(F)(F)F)cc2[N+](=O)[O-])c1)c1nc2ccccc2[nH]1	MCF10A rerep 18.4µM
CC(=O)Nc1ccc(Nc2cc(C(C)C)nc3c(-c4ccccc4)c(C)nn23)cc1	SW480 rereplic inconclusive, VP16 counter inconclusive, RORgamma inh inconclusive, IL1B secr inh -76, MCF10A rerep inconclusive
O=C(c1ccc(CS(=O)c2cccc(Cl)c2)o1)N1CCCCCC1 (configuration not stated)	RORgamma inh inconclusive
COc1ccc2nc(NN=C(C)c3ccccn3)cc(C)c2c1	SW480 rereplic inconclusive, IL1B secr inh -102.2, MCF10A rerep inconclusive (no result: VP16 counter, RORgamma inh)
Cc1ccc(S(=O)(=O)N[C@@H]2COC(=O)C/C=C\[C@H](C)COC(=O)N[C@@H](C)C(=O)C/C=C\[C@H]2C)cc1	none (no result: SW480 rereplic, IL1B secr inh, MCF10A rerep)
O=C(Nc1cc([N+](=O)[O-])ccc1F)C1CCN(S(=O)(=O)c2cccs2)CC1	none (no result: VP16 counter, RORgamma inh)
O=C(NN1C(=O)/C(=C/c2ccc(O)cc2)SC1=S)c1cccc(O)c1	none
O=C(CCN1C(=O)C2C3CCC(C3)C2C1=O)Nc1ccc(Br)cc1 (configuration not stated)	SW480 rereplic 12µM
Cc1nc(N)nc(N)c1Oc1ccc(Cl)cc1	none (no result: VP16 counter, RORgamma inh)
COc1ccc(-c2cc(C(=O)N(C)CCc3ccc(OC)c(OC)c3)c3ccccc3n2)cc1	SW480 rereplic inconclusive, RORgamma inh 5.01µM, MCF10A rerep inconclusive
CN(c1ccccc1)S(=O)(=O)c1cccc(NC(=O)c2cccc(C#N)c2)c1	IL1B secr inh inconclusive (no result: VP16 counter, RORgamma inh)
O=[N+]([O-])c1cc(C=Nc2cccc3c(O)cccc23)ccc1Cl	RORgamma inh inconclusive (no result: SW480 rereplic, IL1B secr inh, MCF10A rerep)
COC(=O)c1cc(=O)n(Cc2cccs2)c(=Nc2ccc(F)cc2)s1	VP16 counter inconclusive, RORgamma inh inconclusive
CCc1ccccc1NC(=S)NC1CC2CCCC(C1)N2Cc1cccs1 (configuration not stated)	VP16 counter inconclusive, RORgamma inh 11µM, IL1B secr inh inconclusive
Cc1cc(C)c2nc(NC(=O)C3CC(=O)N(Cc4ccco4)C3)sc2c1 (configuration not stated)	RORgamma inh inconclusive, IL1B secr inh -70.9
Cc1cc(NC(=O)CN(C)S(=O)(=O)c2ccc(-c3ccc(=O)[nH]n3)s2)ccc1Br	VP16 counter inconclusive, RORgamma inh 13µM

Assay outcomes from PubChem.
